Screening data: PubChem BioAssay, National Center for Advancing Translational Sciences (NCATS)
Only some compounds are listed: those with a hit (about 8% of all), similar ones and a draw of the others.
LASV entry inh: qHTS for Inhibitors of binding or entry into cells for Lassa Virus. Lassa virus pseudotype entry inhibition, cell reporter. Potency, µM (titrated, usually from 37.9 µM), inactives show top-dose activity change, negative = inhibition, hits mostly inhibitors. hit rate 1.2% among 300,000. AID 540256, 2011; calls by dose curve; tested in HEK293 cells; note: potency is the fitted concentration of half-maximal effect; % is set by controls: 0 for no effect and ±100 for the full control effect; nearly all actives have a fitted effect of over 50% in size
SARS PLpro yeast: qHTS of Yeast-based Assay for SARS-CoV PLP | S. cerevisiae expressing SARS-CoV PLpro, growth rescue | Potency, µM (highest dose often 32.9 µM), for inactives: at the top dose activity, positive = growth rescue, actives largely listed as activators | hit rate 0.19% among 330,000 | AID 485353, 2010; calls by dose curve; note: potency is the fitted concentration of half-maximal effect; 0% is about no effect; nearly all actives have a fitted effect of over 55% in size
MARV entry inh: qHTS for inhibitors of binding or entry into cells for Marburg Virus. AID 540276, 2011. Potency, µM (series often up to 37.8 µM), for inactives: at the top dose activity change, negative = inhibition, actives largely listed as inhibitors. hit rate 1.8% among 300,000. Marburg virus pseudotyped entry inhibition, cell reporter; calls by dose curve; tested in HEK293 cells; note: potency is the fitted concentration of half-maximal effect; % is set by controls: 0 for no effect and ±100 for the full control effect
FMDV inh: High Throughput Screening for Foot and Mouth Disease Virus Antivirals; AID 1159524, 2015; FMDV antiviral cell-based qHTS; Potency, µM (highest dose often 57.9 µM), for inactives: top-dose activity change, negative = inhibition, usual class: inhibitors; hit rate 1.2% among 410,000; calls by dose curve; tested in HEK293T cells; note: read-out not given here; potency is the fitted concentration of half-maximal effect; % is set by controls: 0 for no effect and ±100 for the full control effect; nearly all actives have a fitted effect of over 45% in size
HCV inhibitor: qHTS Assay for Inhibitors of Hepatitis C Virus (HCV). Huh7.5.1 HCVcc-Cre infection, luciferase reporter, 44 h. Potency, µM (doses to about 41.8 µM), for the others: at the highest dose activity change, negative = inhibition, actives largely listed as inhibitors. hit rate 3.4% among 340,000. AID 651820, 2012; active = well fitted inhibition curve with a large enough effect; inconclusive = small, poorly fitted or top-dose-only effect, or another doubt; inactive = no such curve, though single readings can be large or run the other way; note: potency is the fitted concentration of half-maximal effect; % is set by controls: 0 for no effect and ±100 for the full control effect
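Infectious HCV cell culture screen: compound-treated cells (1,000/well, pre-plated 4 h) are infected with HCVcc-Cre at roughly 0.5 moi and grown 44 h. Infection is quantified by luciferase signal after 15 min substrate incubation at room temperature.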
HCMV antiviral: qHTS Assay for inhibitors of the human cytomegalovirus (HCMV); hit rate 4.5% among 410,000; AID 1259415, 2018; activity change, negative = inhibition, % at 57.5 µM; HFF cells, HCMV-luciferase reporter, 72 h; active compounds read low; in the data active = activity change below about -60%; inconclusive = no clear call, values can overlap the other calls; inactive = above about -39%; note: % is set by controls: 0 for no effect and ±100 for the full control effect
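Two compound doses tested in HFFs infected with HCMV-luciferase, MOI 1 PFU/cell, 72 h at 37C. Lysate luminescence read with OneGlo; data normalized against buffer-only and 10uM Salinomycin inhibitor controls.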
Active calls of the source: *; u = inconclusive; x = no result shown; ! = not active in a repeat; [ ] = dose if it differs, or a comment.

SMILES	LASV entry inh	SARS PLpro yeast	MARV entry inh	FMDV inh	HCV inhibitor	HCMV antiviral
O=[N+]([O-])c1ccc2c(c1)C(=NO)c1cc(Cl)c(Cl)cc1-2	-5%[46.1 µM]	x	u	0%	11µM*	u
COc1ccccc1CNc1nc(NCc2ccccc2OC)c2sccc2n1	x	x	x	22µM*	x	-91*
ON=C(CCc1ccccc1)CCc1ccccc1	u	x	-8%	-15%	11%	-75*
CCCOc1ccc(F)cc1-c1cc(C(=O)Nc2ccc(C)c(NS(C)(=O)=O)c2)[nH]n1	x	x	x	35µM*	x	-32
N#CC1CN(C(c2ccccc2)c2ccccc2)C1	17%[46.1 µM]	3%	-5%[46.1 µM]	-13%	16%	u
CC(=O)C1=C(c2ccc(F)cc2)N(C(C)=O)n2c(nnc2C2CCCCC2)S1	4%[46.1 µM]	x	x	u	x	8
CCN(CC)CCOC(=O)c1ccc(NC(=O)c2cn(-c3ccccc3)nc2-c2cccs2)cc1	u	-1%	u	0%	7.9µM*	57
CNC(=O)C1CC(=O)N(c2ccc(OCC(=O)Nc3ccc(F)cc3)cc2)C1 (centres undefined)	-7%	x	14%[46.1 µM]	-8%	14%	u
Cc1cc(C)cc(CC(=O)N2CCC2(C)C(=O)NS(=O)(=O)c2ccc(Br)cc2)c1 (centres undefined)	x	x	x	-10%	x	30
COc1ccccc1N1CCN(C(=O)c2cc3sccc3n2C)CC1	u	2%	u	-25%	u	-76*
Cc1ccc(C(=O)Nc2cccnc2)cc1C	x	x	x	70%	x	40
COc1ccc(NC(C)=O)cc1NC(=O)c1cccc(S(=O)(=O)N2CCN(Cc3ccccc3)CC2)c1	-9%	-1%	-4%	-17%	-24%	-15
COC(=O)c1c(OCc2cccnc2)cc(=O)n2c1CCN(C(=O)c1c3c(nn1C)CCCC3)CC2	x	x	x	-17%	x	x
Cc1cc(NC(=O)C2CCN(S(=O)(=O)c3c(C)noc3C)CC2)ccc1Br	4%[46.1 µM]	2%	18%[46.1 µM]	u	-9%	-61*!
CCc1ccc(C(=O)/C=C/c2ccc([N+](=O)[O-])o2)cc1	u	-35%	u	35µM*	-6%	29
COC1C(O)C(CO)OC1n1c(Br)nc2c(=O)[nH]c(N)nc21 (centres undefined)	x	x	x	-4%	x	x
CC(C)Cc1ccc(CN2CCCC(NC(=O)c3ccoc3)C2)cc1 (centres undefined)	u	2%	u	-29%	u	-33
COC1=C(C)C(=O)C2=C(C1=O)C(CO)N1C(C#N)C3CC4C(C1C2N1CCOC41)N3C (centres undefined)	u	x	u	u	x	-99*
COc1ccccc1-c1cc2c(Nc3ccc4c(c3)OCCO4)nccc2n1C	x	x	x	x	x	-70*
Cc1ccc(OCCC(=O)N(Cc2ccccc2)c2c(N)n(Cc3ccccc3)c(=O)[nH]c2=O)cc1	u	-1%	u	-24%	11µM*	-81*
O=C(Nc1ccc(F)cc1)c1csc(C(O)Cc2ccccc2)n1 (centres undefined)	x	x	x	x	x	50
Cn1c2ccccc2c(=O)c2ccc(C#CC3(N)CCCCC3)cc21	x	13%	x	6%	11µM*	37
COc1ccc(Cn2c(O)c(/C=N/NC(=O)c3ccncc3)c(=O)[nH]c2=O)cc1	2%[46.1 µM]	10%	9%[46.1 µM]	-16%	-2%	2
COC(=O)C1=C(C)N(Cc2ccccc2)C(=S)NC1CCc1ccccc1 (centres undefined)	x	x	38%[14.2 µM]	x	x	x
CCCOc1ccc(Br)cc1CSC(=N)N	u	u	7.3µM*	u	u	-95*
SMILES	LASV entry inh	SARS PLpro yeast	MARV entry inh	FMDV inh	HCV inhibitor	HCMV antiviral
COc1ccc(NC(C)C(=O)N/N=C/c2ccccc2OCc2cccc(Br)c2)cc1 (centres undefined)	11µM*	-7%	u	-16%	11µM*	14
CSc1ccc(/C=C/c2nc3ccccc3n2S(=O)(=O)c2ccc(F)c(C)c2)cc1	u	x	x	-77%	x	-36
CSc1nnc(-c2sc3cc(C(F)(F)F)cnc3c2-c2ccccc2)n1C	u	-9%	1.6µM*	-19%	u	u
COc1ccc(-c2noc3c2-c2nc(-c4c(F)cccc4F)sc2CC3)cc1	x	0%	x	u	3.5µM*	9
Cc1sc(N/N=C/C=C/c2ccccc2)nc1-c1ccccc1	u	13µM*	11%	-1%	-19%	27
CC1=C(C(=O)OC2CCCCCCC2)C(c2cccc(O)c2)NC(=O)N1 (centres undefined)	1.8µM*	0%	u	u	9%	43
CC(C)[C@@H](OCc1ccccc1)[C@H](C)CO/N=C1/[C@H]2CCn3c(=O)n(-c4ccccc4)c(=O)n3[C@H]2[C@H](O)[C@@H]2O[C@H]12	x	x	25%[14.2 µM]	x	x	x
O=C(Nc1ccc2c(c1)OCCO2)c1cc2ccccc2o1	7.9µM*	-11%	4µM*	-35%	22µM*	117
O=S(=O)(Nc1cccc(S(=O)(=O)N2CCCCC2)c1)c1ccc(Cl)s1	x	0%	x	-25%	11%	-67*
C=CC[C@@H](CC(=O)N(CCO)Cc1ccccc1)C(=O)N[C@H](COC(=O)[C@@H](CC=C)CC(=O)OC(C)(C)C)Cc1c[nH]c2ccccc12	x	-5%	x	u	11µM*	32
O=C(Nc1ccccc1N1CCN(C(=O)c2ccc(Cl)cc2)CC1)c1ccc([N+](=O)[O-])o1	u	-20%	u	-20%	u	x
CNCc1c(OCc2ccccc2F)ccc2ccccc12	u	0%	u	-20%	8.9µM*	u
O=C(Nc1ccc(C(F)(F)F)cc1)c1cc(S(=O)(=O)NC2CCCCC2)ccc1F	-10%[46.1 µM]	x	x	-4%	x	-38
COc1ccc(Nc2nccc3c2cc(-c2cccc(F)c2)n3C)cc1OC	x	x	x	x	x	-28
Cc1cc2c(c(=O)n1Cc1ccccc1)[C@H]1O[C@](CCCCN3C(=O)c4ccccc4C3=O)(Cc3c1ccc1ccccc31)O2	x	x	-11%[14.2 µM]	x	x	x
CC(=O)c1cccc(Nc2nccc3c2cc(-c2cccc(C(F)(F)F)c2)n3C)c1	x	x	x	x	x	-31
CC1=C(C)CC(C(=O)Nc2ccc(C(=O)N3CCOCC3)cc2)C(C(=O)O)C1 (centres undefined)	3%	0%	28%[46.1 µM]	-9%	4%	-28
O=C(Nc1ccc2nc(-c3ccco3)c(-c3ccco3)nc2c1)NC1CC1	-13%	-7%	-1%	24%	u	x
COc1ccc(Nc2nc(C)c3ccccc3n2)cc1	21%	-4%	u	33%	u	54
CCn1cc(CN(C)S(=O)(=O)c2ccc3ccccc3c2)c(C)n1	u	-1%	u	u	7.9µM*	-68*
CCOCCCNc1ncnc2c1[nH]c1ccccc12	u	-1%	u	u	u	-62*
COc1ccc(C(=O)C2CCCN(Cc3cnc(C)s3)C2)c(OC)c1 (centres undefined)	u	-2%	-9%[46.1 µM]	u	u	u
Cc1ccc(-n2ncc(C(=O)N3CCN(C4CCCCC4)CC3)c2C2CCN(C(=O)OC(C)(C)C)CC2)cc1C	2µM*	x	x	u	x	0
